Here are results for 46 molecules from PubChem BioAssay AID1851 (National Center for Advancing Translational Sciences (NCATS), 2009).

The campaign covered roughly 16,000 compounds. About 4,000 (25%) were called active. Another 26% or so got no clear call; they are omitted. These entries were drawn from the full list. Values without a mark were called inactive. Calls follow the shape of the dose curve; as a rule, active = well fitted curve in the direction sought with a large enough effect; inconclusive = small, poorly fitted or top-dose-only effect, or effect the other way; inactive = no such curve, though single readings can be large or run the other way.
% is scaled to controls: 0 for no effect and ±100 for the full control effect.

For this test, the target named is Cytochrome P450 2C9 (Homo sapiens) (UniProt P11712). The experiment in a line: Cytochrome panel assay with activity outcomes. The settings on record: recombinant CYP, pro-luciferin dealkylation, luminescence, p450-cyp2c9; series mostly up to 57.1 µM; activity, negative = inhibition: at the top concentration.
Chain of Cytochrome P450 2C9 (Homo sapiens) (P11712 whole entry, looked up): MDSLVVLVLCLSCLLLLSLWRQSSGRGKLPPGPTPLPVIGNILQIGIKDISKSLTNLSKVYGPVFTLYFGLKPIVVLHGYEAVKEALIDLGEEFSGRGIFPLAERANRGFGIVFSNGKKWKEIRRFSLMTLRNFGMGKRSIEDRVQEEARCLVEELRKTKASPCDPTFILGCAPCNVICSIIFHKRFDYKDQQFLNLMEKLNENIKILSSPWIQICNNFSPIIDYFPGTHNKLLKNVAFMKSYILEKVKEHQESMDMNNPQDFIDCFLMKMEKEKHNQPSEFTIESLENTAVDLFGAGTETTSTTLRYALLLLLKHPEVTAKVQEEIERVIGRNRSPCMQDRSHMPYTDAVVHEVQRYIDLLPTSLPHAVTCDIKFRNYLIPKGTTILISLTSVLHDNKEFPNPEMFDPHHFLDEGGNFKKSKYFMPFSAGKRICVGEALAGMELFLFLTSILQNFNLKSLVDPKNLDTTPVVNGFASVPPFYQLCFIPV
As for `CCOC(=O)N/N=C1/C[C@@H](O)[C@@H](O)[C@@H]2[C@@H]3C(=O)N(Cc4ccccc4)C(=O)[C@H]3CC[C@@H]12`, the activity, negative = inhibition was 23.5% [at 11.4 µM]. With `COc1cccc(-c2cc(NCc3ccccc3OC)ncn2)c1`, the activity, negative = inhibition is -9.54% [at 2.29 µM]. On to `N#Cc1cccc(-c2nc3cnc(N4CCOCC4)nc3n(C[C@H]3CCCO3)c2=O)c1`, for which the “activity, negative = inhibition” value was 8.64%.

In the case of `Cc1cc(C)n2nc(SCc3cc(=O)oc4ccc5ccccc5c34)nc2n1`, the AC50 was 8.91 µM (active).

For the molecule `O=C(Oc1ccccc1)N1CCC[C@@]2(CCN(c3ccncc3)C2)C1`, the AC50 (in general, the concentration giving half of the maximal activity seen) was 10 µM (active).

Turning to `O=C(O)c1ccccc1C(=O)NCc1ccc(F)cc1`, the “activity, negative = inhibition” value was -12.1%. The same measure, in the same setting: next, `c1ccc(CNc2nc(-c3ccc4c(c3)OCO4)nc3ccccc23)cc1`: -26.1% [at 2.29 µM]; `Cc1ccc(Oc2ncc(CN3CCOCC3)s2)cc1`: -12.5%.

For `C/C(CCN1CCCCc2nc(C)c(C)cc21)=N\OC[C@@H](C)[C@H](OCc1ccccc1)C(C)C`, the activity, negative = inhibition was -7.17% [at 11.4 µM].

As to `COc1ccc(-c2nc3cnc(N(C)C)nc3n(C[C@H]3CCCO3)c2=O)cc1`, the “activity, negative = inhibition” value is 25.1%. Same read-out and setting: as for `CC1CCCC(C)N1CC(O)COCC1COc2ccccc2O1` (stereo unspecified), the figure is -11.1%.

In the case of `O=c1cnc2cnc(Oc3cccc(Cl)c3)nc2n1Cc1ccc(F)cc1`, the concentration at half-maximal activity (AC50) was 7.94 µM (active). In the case of `CCN(CC)S(=O)(=O)c1cc(C(=O)Nc2ccccc2C(=O)O)ccc1OC`, the half-maximal activity concentration (AC50) was 2.24 µM (active). On to `COCCNc1ccnc(-c2ccccc2C)n1`, for which the activity, negative = inhibition was -5% [at 2.29 µM]. Consider `Cc1cc(C)n(-c2ccc(F)cc2)c(=O)c1C(=O)O`, for which the “activity, negative = inhibition” value is -2.88%. The same measure, in the same setting: next, `Cc1cccc(C)c1NC(=O)C(c1ccccc1)N1CCC1=O` (stereo unspecified): 5.54%.

Consider `CNc1cc(CS(=O)c2ccccc2)nc(-c2ccccc2)n1` (stereo unspecified), for which the AC50 result was “inactive”.

Take `Cc1ccc2c(c1)N(CC(=O)NCc1cccs1)C(=O)C(C)O2` (stereo unspecified): the “activity, negative = inhibition” value is 24.4%.

With `O=C(CSc1ncnc2nc[nH]c12)c1ccccc1`, the activity, negative = inhibition was -26.2% [at 11.4 µM].

On to `COc1ccc(/C=C/C(=O)NCc2cn(C)nc2C)cc1COc1ccc(Br)cc1`, for which the AC50 was 12.6 µM (active). Take `COc1ncc2nc(CCc3ccccc3)c(=O)n(C)c2n1`: the “activity, negative = inhibition” value is -24.3%.

Regarding `Cc1ccc(-c2cc(-c3nnc(SCC(=O)NC(C)C(C)C)n3N)c3ccccc3n2)cc1` (stereo unspecified), the half-maximal activity concentration (AC50) was 1.12 µM (active). `CCCCCCC1CC(C)(/C(C)=N/NC(N)=O)OC1=O` (stereo unspecified): the half-maximal activity concentration (AC50) is 22.4 µM (active).

Take `COc1ccc(NC(=O)c2cc3n(n2)C(C(F)(F)F)CC(c2ccc4c(c2)OCO4)N3)cc1OC` (stereo unspecified): the “activity, negative = inhibition” value is -12.5%. As for `COc1ccccc1CN1CCC2(CCNCC2)CC1`, the “activity, negative = inhibition” value is -8.3%.

For the molecule `CN(CC(=O)O)Cc1c(O)c(Cl)cc(Cl)c1Cl`, the “activity, negative = inhibition” value was 13.6% [at 11.4 µM].

Take `Cc1ccc(C)c(-n2c(CNC(=O)c3ccco3)nnc2SCC(=O)N2CCc3ccccc32)c1`: the “activity, negative = inhibition” value is -21.7%. With `CCCCC#Cc1nc(NC)c2ncn([C@@H]3O[C@@H](CO)[C@H](O)[C@H]3O)c2n1`, the half-maximal activity concentration (AC50) was 0.631 µM (active). For the molecule `CC1=C(C(=O)OCc2ccccc2)C(c2cccnc2)c2c(n(C)c(=O)n(C)c2=O)N1` (stereo unspecified), the AC50 was 4.47 µM (active). For the molecule `COc1ccccc1-c1nc(Nc2ccncc2)c2ccccc2n1`, the activity, negative = inhibition is -28.7% [at 2.29 µM].

Consider `Cc1nc2c(n1C1CCCCC1)C(=O)c1ccccc1C2=O`, for which the half-maximal activity concentration (AC50) is 15.8 µM (active). Take `N[C@@H](Cc1cc(CP(=O)(O)O)cc(-c2ccccc2Cl)c1)C(=O)O`: the “activity, negative = inhibition” value is -7.75%. As to `COc1cccc(-c2cncnc2NCc2cccnc2)c1`, the activity, negative = inhibition is -10.5% [at 2.29 µM]. Same read-out and setting: as for `CCN(CC)C(=O)N1CCN(C)CC1`, the figure is 14.3% [at 25.6 µM]; as for `COc1ccc(O[C@H]2C=C[C@@H](c3ccccc3)O[C@@H]2CO/N=C\[C@@H](C)[C@H](OCc2ccccc2)C(C)C)cc1`, -24.2% [at 11.4 µM]. Turning to `COC(=O)[C@@]1(Cc2ccccc2)[C@H]2c3cc(C(=O)N4CCCC4)n(Cc4ccccn4)c3C[C@H]2CN1C(=O)c1ccccc1`, the AC50 is 0.2 µM (active). For the molecule `CN1CCN(NC(=O)c2ccccc2F)CC1`, the “activity, negative = inhibition” value was -0.803%. With `CCc1cc2c(=O)c(-c3cnn(-c4ccccc4)c3)coc2c(CN2CCOCC2)c1O`, the AC50 is 2.51 µM (active).

For `Cc1nn(C)c(Cl)c1NC(=O)OCc1ccc(F)cc1`, the “activity, negative = inhibition” value is -24%.

Consider `Cc1noc(C)c1C(=O)N1CCC2(CC1)CCN(c1ccncc1)CC2`, for which the AC50 is 10 µM (active). Regarding `O=C1CCCC=C1[C@H](CCc1ccccc1)OC(=O)c1ccc(Br)cc1`, the AC50 is 3.16 µM (active). On to `Cc1ccc(C)c(NC(=O)Cn2nnc(C(=O)NCc3cccs3)c2N)c1`, for which the “activity, negative = inhibition” value is -22%. `Clc1ccc(-c2noc(CN3CCCCC3)n2)cc1`: the activity, negative = inhibition is -0.0394% [at 11.4 µM]. Still for that read-out and setting: next, `O=C(NCC1CCCO1)c1ccc(CS(=O)(=O)Cc2ccc(F)cc2)o1` (stereo unspecified): 25.2%.

For `Cc1[nH]c2ccccc2c1C(c1ccccn1)N1CCC(C)CC1` (stereo unspecified), the “activity, negative = inhibition” value was -1.22%. For `Cn1c(=O)c(-c2ccccc2)nc2cncnc21`, the “activity, negative = inhibition” value was 5.36%.
